Data reported in PubChem BioAssay (NCATS).
Values without a mark were called inactive. Results filed as inconclusive are left out. Calls of active or inactive are those of the source. Unless noted, calls follow the shape of the dose curve; as a rule, active = well fitted curve in the direction sought with a large enough effect; inconclusive = small, poorly fitted or top-dose-only effect, or another doubt; inactive = no such curve, though single readings can be large; an effect the other way counts as inactive or inconclusive.

Test system: not listed separately
Assay: Cell Viability - Mesenchymal (AID 546);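 also: cells exposed to compound for 40 hours before reading; 0% = DMSO only and -100% = 100 µM tamoxifen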
Details: mesenchymal cells viability, qHTS; series mostly up to 91.7 µM; activity change, negative = cytotoxicity: at the top concentration
Outline: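 AC50 values reflect the drop in intracellular ATP in a human kidney mesenchymal line derived from normal glomeruli. Treatment lasts 40 hr at 37 °C in complete medium, and the signal comes from CellTiter-Glo luminescence.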

First: Cc1cc(CC(=O)O)n(C)c1C(=O)c1ccc(Cl)cc1
Second: CCCCOC(=O)c1ccc(O)cc1
The “activity change, negative = cytotoxicity” value of the first is higher: -7.25% for the first, -12.8% for the second.

First: C[C@]12C[C@H](O)[C@H]3[C@@H](CCC4=CC(=O)CC[C@@]43C)[C@@H]1CC[C@@H]2C(=O)CO
Second: CC1(C)[C@@H]2CC[C@@]1(C)C(=O)C2
The “activity change, negative = cytotoxicity” value of the first is lower: -17.5% for the first, 9.92% for the second.

Compared with `COC(=O)C1=C(C)NC(C)=C(C(=O)OC)C1c1ccccc1[N+](=O)[O-]`, `NC(=O)N/N=C/c1ccc([N+](=O)[O-])o1` is higher in “activity change, negative = cytotoxicity” value: -17.9% for the first, 0.0797% for the second.

Going from `O=C1O[C@H]([C@@H](O)CO)C(O)=C1O` to `Cc1cc2nc3c(=O)[nH]c(=O)nc-3n(C[C@H](O)[C@H](O)[C@H](O)CO)c2cc1C`, the “activity change, negative = cytotoxicity” value rises from 0.378% to 6.38%.

Going from `[Cl][In]([Cl])[Cl]` to `Nc1ccc(S(=O)(=O)Nc2nccs2)cc1`, the “activity change, negative = cytotoxicity” value falls from 6.13% to -2.03%.

First: NC(=O)c1ncn([C@@H]2O[C@H](CO)[C@@H](O)[C@H]2O)n1
Second: Oc1cccc(O)c1
The “activity change, negative = cytotoxicity” value of the first is lower: -37.1% for the first, 1.2% for the second.

First: NCCNCCNCCNCCN
Second: NCCNCCNCCN
The “activity change, negative = cytotoxicity” value of the first is higher: 14.8% for the first, 11.8% for the second.

With `CC12CCC(CC1)C(C)(C)O2` the “activity change, negative = cytotoxicity” value was -4.66%.

With `CCCCCCCCCCCCOS(=O)(=O)O` the outcome was “inactive”.
In the case of `COc1ccccc1O`, the outcome is reported as “inactive”.

Target: 3',5'-cyclic-AMP phosphodiesterase 4B (Homo sapiens) (UniProt Q07343)
Sequence (Q07343 whole entry, looked up): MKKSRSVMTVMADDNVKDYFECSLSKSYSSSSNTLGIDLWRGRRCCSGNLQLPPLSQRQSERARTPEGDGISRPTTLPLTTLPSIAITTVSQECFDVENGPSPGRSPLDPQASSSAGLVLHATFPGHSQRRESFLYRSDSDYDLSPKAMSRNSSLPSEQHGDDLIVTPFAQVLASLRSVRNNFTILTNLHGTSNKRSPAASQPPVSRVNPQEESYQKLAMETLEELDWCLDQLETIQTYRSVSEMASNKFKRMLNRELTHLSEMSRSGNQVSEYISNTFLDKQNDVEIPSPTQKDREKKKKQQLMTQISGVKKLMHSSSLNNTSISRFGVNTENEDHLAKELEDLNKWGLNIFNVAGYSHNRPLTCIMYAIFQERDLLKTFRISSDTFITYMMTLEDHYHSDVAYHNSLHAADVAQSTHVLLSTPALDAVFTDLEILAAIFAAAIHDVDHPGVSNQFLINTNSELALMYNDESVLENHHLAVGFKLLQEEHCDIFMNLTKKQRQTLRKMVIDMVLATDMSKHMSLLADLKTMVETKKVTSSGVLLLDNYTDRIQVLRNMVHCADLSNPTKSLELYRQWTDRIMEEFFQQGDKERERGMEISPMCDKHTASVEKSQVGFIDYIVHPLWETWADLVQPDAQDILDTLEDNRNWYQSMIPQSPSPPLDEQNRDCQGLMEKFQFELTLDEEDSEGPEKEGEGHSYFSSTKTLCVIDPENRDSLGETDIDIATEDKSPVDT
Assay: qHTS Assay for Inhibitors of PDE-IV (AID 607; active = well fitted activation curve with a large enough effect in the main read-out, with a control signal flat, not every such curve was filed as active; also: % of control where 0% means no effect)
Details: HEK293 ACTOne CNG channel cells, membrane potential fluorescence; series mostly up to 22.9 µM; activation (PDE inhibition): at the top concentration
Outline: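 The readout is membrane depolarisation from a cAMP-sensing CNG channel, detected with a potential dye at ex 535/em 590. Cells were HEK293-derived (endogenous PDE-IV) at 1000 cells/well, titrated up to 22.9 uM final.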

First: Cc1cc(CC(=O)O)n(C)c1C(=O)c1ccc(Cl)cc1
Second: CCCCOC(=O)c1ccc(O)cc1
The “activation (PDE inhibition)” value of the first is lower: -3.1% for the first, 23.2% for the second.

Compared with `NC(N)=NCCC[C@H](N)C(=O)O`, `C[C@H](N)[C@H](O)c1cccc(O)c1` is higher in “activation (PDE inhibition)” value: -4.22% for the first, 7.39% for the second.

First: Nc1ccc(S(=O)(=O)Nc2nccs2)cc1
Second: Nc1ccc(S(=O)(=O)Nc2ccc(Cl)nn2)cc1
The “activation (PDE inhibition)” value of the first is higher: 11.6% for the first, -4.31% for the second.

Compared with `CCn1cc(C(=O)O)c(=O)c2cnc(N3CCNCC3)nc21`, `Nc1cc(=O)[nH]c(N)n1` is lower in “activation (PDE inhibition)” value: -6.18% for the first, -10.7% for the second.

With `NS(=O)(=O)c1cc2c(cc1Cl)NC(CSCc1ccccc1)=NS2(=O)=O` the “activation (PDE inhibition)” value was 23.9%.

In the case of `COC(=O)C1=C(C)NC(C)=C(C(=O)OC)C1c1ccccc1[N+](=O)[O-]`, the outcome is reported as “inactive”.
With `CCCCCCCCCCCCCCCC(=O)NCCO` the outcome was “inactive”.
In the case of `CNCCCC1c2ccccc2C=Cc2ccccc21`, the outcome is reported as “inactive”.
With `COc1ccc(Cl)cc1C(=O)NCCc1ccc(S(=O)(=O)NC(=O)NC2CCCCC2)cc1` the outcome was “inactive”.
For `CC1=C(CC(=O)O)c2cc(F)ccc2/C1=C\c1ccc(S(C)=O)cc1` (configuration not stated), the outcome was “inactive”.

Test system: not listed separately
Assay: Cellular Toxicity (caspase-3) HepG2 (AID 654);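 also: cells exposed to compound for 16 hours before reading; 0% = DMSO alone and 100% = caspase signal from 100 µM tamoxifen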
Details: HepG2 caspase-3 activation, luminescence; series mostly up to 92.2 µM; caspase-3 activation: at the top concentration
Outline: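 Cells plated 5 hr at 37 °C, compound added, incubated 16 hr at 37 °C. Caspase-Glo 3/7 reagent followed, 20 min at room temperature, then luminescence read. Activation scored as signal increase; AC50 from Hill fit.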

Going from `Cc1cc(CC(=O)O)n(C)c1C(=O)c1ccc(Cl)cc1` to `CCCCOC(=O)c1ccc(O)cc1`, the “caspase-3 activation” value falls from 0.335% to -0.0452%.

Going from `C[C@]12C[C@H](O)[C@H]3[C@@H](CCC4=CC(=O)CC[C@@]43C)[C@@H]1CC[C@@H]2C(=O)CO` to `CC1(C)[C@@H]2CC[C@@]1(C)C(=O)C2`, the “caspase-3 activation” value rises from -0.909% to 0.116%.

Compared with `COC(=O)C1=C(C)NC(C)=C(C(=O)OC)C1c1ccccc1[N+](=O)[O-]`, `NC(=O)N/N=C/c1ccc([N+](=O)[O-])o1` is higher in “caspase-3 activation” value: -0.11% for the first, 0.544% for the second.

First: O=C1O[C@H]([C@@H](O)CO)C(O)=C1O
Second: Cc1cc2nc3c(=O)[nH]c(=O)nc-3n(C[C@H](O)[C@H](O)[C@H](O)CO)c2cc1C
The “caspase-3 activation” value of the first is lower: 0.131% for the first, 0.544% for the second.

Compared with `[Cl][In]([Cl])[Cl]`, `Nc1ccc(S(=O)(=O)Nc2nccs2)cc1` is higher in “caspase-3 activation” value: -0.0899% for the first, 1.19% for the second.

Going from `NC(=O)c1ncn([C@@H]2O[C@H](CO)[C@@H](O)[C@H]2O)n1` to `Oc1cccc(O)c1`, the “caspase-3 activation” value rises from 0.105% to 0.259%.

First: NCCNCCNCCNCCN
Second: NCCNCCNCCN
The “caspase-3 activation” value of the first is higher: 0.204% for the first, -0.0259% for the second.

In the case of `CC12CCC(CC1)C(C)(C)O2`, the “caspase-3 activation” value is reported as 0.204%.

In the case of `CCCCCCCCCCCCOS(=O)(=O)O`, the Potency is reported as “inactive”.
For `COc1ccccc1O`, the Potency was “inactive”.

Test system: not listed separately
Assay: Cellular Toxicity (caspase-3) Jurkat (AID 655);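 also: cells exposed to compound for 16 h at 37 °C before reading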
Details: Jurkat caspase-3 activation, luminescence; series mostly up to 92.2 µM; caspase-3 activation: at the top concentration
Outline: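 Luminescent Caspase-Glo 3/7 read-out (20 min, room temperature) after 16 h compound treatment at 37 C of 5000 Jurkat cells per well. AC50 derived by Hill-equation fitting, scaled between DMSO basal and 100 uM tamoxifen stimulation.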

Compared with `Cc1cc(CC(=O)O)n(C)c1C(=O)c1ccc(Cl)cc1`, `CCCCOC(=O)c1ccc(O)cc1` is lower in “caspase-3 activation” value: -0.668% for the first, -0.753% for the second.

Going from `C[C@]12C[C@H](O)[C@H]3[C@@H](CCC4=CC(=O)CC[C@@]43C)[C@@H]1CC[C@@H]2C(=O)CO` to `CC1(C)[C@@H]2CC[C@@]1(C)C(=O)C2`, the “caspase-3 activation” value falls from 0.356% to -1.41%.

Going from `COC(=O)C1=C(C)NC(C)=C(C(=O)OC)C1c1ccccc1[N+](=O)[O-]` to `NC(=O)N/N=C/c1ccc([N+](=O)[O-])o1`, the “caspase-3 activation” value falls from 15.2% to 0.658%.

Going from `O=C1O[C@H]([C@@H](O)CO)C(O)=C1O` to `Cc1cc2nc3c(=O)[nH]c(=O)nc-3n(C[C@H](O)[C@H](O)[C@H](O)CO)c2cc1C`, the “caspase-3 activation” value falls from 4.41% to -1.03%.

First: [Cl][In]([Cl])[Cl]
Second: Nc1ccc(S(=O)(=O)Nc2nccs2)cc1
The “caspase-3 activation” value of the first is lower: 0.297% for the first, 1.52% for the second.

Compared with `NC(=O)c1ncn([C@@H]2O[C@H](CO)[C@@H](O)[C@H]2O)n1`, `Oc1cccc(O)c1` is lower in “caspase-3 activation” value: 29% for the first, 12.1% for the second.

First: NCCNCCNCCNCCN
Second: NCCNCCNCCN
The “caspase-3 activation” value of the first is higher: 5.78% for the first, 0.555% for the second.

In the case of `CC12CCC(CC1)C(C)(C)O2`, the “caspase-3 activation” value is reported as -2.05%.

With `CCCCCCCCCCCCOS(=O)(=O)O` the Potency was “inactive”.
With `COc1ccccc1O` the Potency was “inactive”.

Test system: not listed separately
Assay: Cellular Toxicity (caspase-3) HUV-EC-C (AID 656);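 also: 0% = DMSO basal and 100% = 100 µM tamoxifen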
Details: HUV-EC-C cells, caspase-3 activation (apoptosis), vehicle = 0, 100 µM tamoxifen = 100%; series mostly up to 92.2 µM; caspase-3 activation: at the top concentration
Outline: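 Luminescent Caspase-Glo 3/7 readout after 16 h, 37 °C compound exposure of HUV-EC-C endothelial cells, 1000 per well, complete medium. AC50 derived by Hill fitting, with DMSO as baseline and 100 uM tamoxifen as full activation.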

Compared with `Cc1cc(CC(=O)O)n(C)c1C(=O)c1ccc(Cl)cc1`, `CCCCOC(=O)c1ccc(O)cc1` is lower in “caspase-3 activation” value: 5% for the first, -1.95% for the second.

Compared with `C[C@]12C[C@H](O)[C@H]3[C@@H](CCC4=CC(=O)CC[C@@]43C)[C@@H]1CC[C@@H]2C(=O)CO`, `CC1(C)[C@@H]2CC[C@@]1(C)C(=O)C2` is higher in “caspase-3 activation” value: -3.33% for the first, 2.53% for the second.

Going from `COC(=O)C1=C(C)NC(C)=C(C(=O)OC)C1c1ccccc1[N+](=O)[O-]` to `NC(=O)N/N=C/c1ccc([N+](=O)[O-])o1`, the “caspase-3 activation” value rises from -3.94% to -1.38%.

Compared with `O=C1O[C@H]([C@@H](O)CO)C(O)=C1O`, `Cc1cc2nc3c(=O)[nH]c(=O)nc-3n(C[C@H](O)[C@H](O)[C@H](O)CO)c2cc1C` is lower in “caspase-3 activation” value: 1.35% for the first, 0.141% for the second.

Compared with `[Cl][In]([Cl])[Cl]`, `Nc1ccc(S(=O)(=O)Nc2nccs2)cc1` is lower in “caspase-3 activation” value: 1.67% for the first, -2.23% for the second.

Compared with `NC(=O)c1ncn([C@@H]2O[C@H](CO)[C@@H](O)[C@H]2O)n1`, `Oc1cccc(O)c1` is higher in “caspase-3 activation” value: -1.86% for the first, -1.62% for the second.

First: NCCNCCNCCNCCN
Second: NCCNCCNCCN
The “caspase-3 activation” value of the first is lower: -3.31% for the first, -2.17% for the second.

With `CC12CCC(CC1)C(C)(C)O2` the “caspase-3 activation” value was -3.53%.

With `CCCCCCCCCCCCOS(=O)(=O)O` the outcome was “inactive”.
In the case of `COc1ccccc1O`, the outcome is reported as “inactive”.
